# Compound activity deposited in PubChem by The Scripps Research Institute Molecular Screening Center.
# Only some compounds are listed: those with a hit (about 1.7% of all), similar ones and a draw of the others.
# GSTO1 counter = inhibitors of recombinant GSTO1, primary screen, counter-screen for RBBP9 inhibitor project, biochemical, fluorescence polarization. inhibition, % at 5.96 µM. activity-based probe fluorescence polarization. hit rate 1.1% among 300,000;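 active = inhibition above the campaign mean inhibition plus 3 SD, cut at about 35% in these data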;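 also: 0% = GSTO1-1 with DMSO and 100% = wells lacking GSTO1-1 enzyme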
# EBNA-1 inhibitor = EBNA-1 DNA-binding inhibitors, primary screen, biochemical, fluorescence polarization | inhibition, % at 14.8 µM | hit rate 0.34% among 300,000 | AID 1950, 2009; in the data active = inhibition above about 28%
# LYPLA1 inh = LYPLA1 inhibitors, primary screen, counter-screen for PME1 inhibitor project, biochemical, fluorescence polarization, FP-Rh probe ABPP; hit rate 0.16% among 320,000; recombinant LYPLA1; inhibition, % at 5.9 µM; AID 2174, 2009; Acyl-protein thioesterase 1 (Homo sapiens), O75608;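 active = inhibition above the mean of all tested compounds plus 3 SD, set per campaign, cut at about 14% in these data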;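 also: inhibitors block serine hydrolase probe labeling of LYPLA1 so polarization falls; 0% = enzyme with DMSO and 100% = wells lacking LYPLA1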
# LYPLA2 inh = LYPLA2 inhibitors, primary screen, counter-screen for PME1 inhibitor project, biochemical, fluorescence polarization, FP-Rh probe ABPP | recombinant LYPLA2 | AID 2177, 2009 | inhibition, % at 5.9 µM | hit rate 0.38% among 320,000;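 active = inhibition above the screen-wide mean plus 3 SD, limit set per campaign, cut at about 26% in these data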;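 also: 0% = LYPLA2 with DMSO and 100% = wells lacking LYPLA2 enzyme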
# Target sequence (O95372 whole entry, looked up): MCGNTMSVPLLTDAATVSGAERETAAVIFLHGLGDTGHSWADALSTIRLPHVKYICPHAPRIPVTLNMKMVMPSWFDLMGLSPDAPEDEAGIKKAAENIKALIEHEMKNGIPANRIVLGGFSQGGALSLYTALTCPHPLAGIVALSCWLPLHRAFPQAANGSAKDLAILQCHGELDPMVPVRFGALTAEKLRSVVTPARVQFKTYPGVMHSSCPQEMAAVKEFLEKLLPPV
# PAD4 inh = human PAD4 inhibitors, primary screen, biochemical, fluorescence polarization, 1536-well format | hit rate 0.41% among 330,000 | inhibition, % at 6.36 µM | recombinant PAD4, RCA probe fluorescence polarization;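 active = percent inhibition above a cutoff equal to the mean of all tested compounds plus 3 SD, cut at about 15% in these data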;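 also: 0% = PAD4 with RCA probe and DMSO and 100% = probe without PAD4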
# ZTA counter = ZTA (EBV) inhibition in EBNA-1 counter-screen; inhibition, % at 11 µM; P03206; hit rate 0.15% among 320,000; ZTA-DNA binding, fluorescence polarization; in the data active = inhibition above about 33%
# Target sequence (P03206 whole entry, looked up): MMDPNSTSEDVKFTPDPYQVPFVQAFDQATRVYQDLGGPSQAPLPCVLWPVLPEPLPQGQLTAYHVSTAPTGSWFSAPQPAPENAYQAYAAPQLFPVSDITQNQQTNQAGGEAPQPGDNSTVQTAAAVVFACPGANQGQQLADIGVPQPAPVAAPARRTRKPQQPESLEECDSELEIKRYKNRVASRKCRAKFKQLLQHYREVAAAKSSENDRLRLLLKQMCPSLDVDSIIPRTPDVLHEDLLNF
# GSTO1 inh conf = GSTO1 inhibitor hit confirmation, counter-screen for RBBP9 inhibitor project, biochemical, fluorescence polarization, triplicate; recombinant GSTO1, probe fluorescence polarization; hit rate 54% among 2,400; shares compounds with GSTO1 counter; inhibition, % at 5.96 µM;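 active = inhibition above the primary screen's cutoff, its mean inhibition plus 3 SD, cut at about 35% in these data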;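 also: loss of polarization as inhibitors block binding of rhodamine sulfonate ester activity probe; 0% = GSTO1 with DMSO and 100% = wells lacking GSTO1 enzyme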
# GSTO1 recomb ABPP = inhibitors of purified human GSTO1, late-stage follow-up, biochemical, gel ABPP, SE-Rh probe, percent inhibition | shares compounds with GSTO1 counter | recombinant GSTO1, gel ABPP SE-Rh probe fluorescence | inhibition, % at 1 µM | hit rate 30% among 130 | AID 463110, 2010;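 active = inhibition of the enzyme GSTO1 above about 75%, limit read from the data; inactive = inhibition below that limit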
# * marks the source's active call; other numbers are inactive results; . = not tested or not shown; + = active, no number.
SMILES,GSTO1 counter,EBNA-1 inhibitor,LYPLA1 inh,LYPLA2 inh,PAD4 inh,ZTA counter,GSTO1 inh conf,others
COc1ccc(N2CCN(c3oc(-c4ccco4)nc3C#N)CC2)cc1,2.8,0.5,9.8,22.1,2.9,3.9,.,
Cn1c(-c2ccccc2)cnc1NCc1cccc([N+](=O)[O-])c1,-2.9,1.3,1.0,4.6,-0.5,16.8,.,
COc1ccc(S(=O)(=O)n2oc(=O)cc2-c2ccccc2)cc1,-1.5,1.9,0.6,-5.1,0.9,-2.8,.,
O=C1c2cccc(Cl)c2C(=O)c2c1cccc2N1CCCC1,44.2*,5.5,1.8,11.8,-9.7,-0.5,7.1,
Cc1cc(C(=O)CCl)c(C)n1-c1cccc([N+](=O)[O-])c1,96.0*,5.2,0.1,15.0,2.1,-7.0,94.2*,
O=C(c1ccccc1)c1nn(-c2ccc(Cl)cc2)c(=O)cc1C(F)(F)F,76.1*,7.9,-0.3,-3.5,2.1,13.9,78.5*,
CCNc1ccc(Br)cc(C(=O)/C=C/c2ccc(Cl)cc2Cl)c1=O,42.6*,8.8,-3.0,6.0,-3.4,19.5,6.8,
Oc1cc(O)c2c(c1)O[C@H](c1ccc(O)c(O)c1)[C@H](O)C2,39.6*,7.1,-2.3,-1.1,-1.6,15.2,6.6,
CCN(CC)c1ccc(/C=C2\C(=O)N(c3nnc(C)c(=O)[nH]3)N=C2C)cc1,40.5*,-0.8,-0.5,0.1,2.0,-10.6,13.5,
Cc1ccc(S(=O)(=O)N2CCN(C(C)C(=O)NCC(C)c3ccccc3)CC2)cc1 (stereo not drawn),.,.,.,.,-1.5,.,.,
Cc1ccc(C(=O)N/C(=C\c2ccc(-c3ccccc3[N+](=O)[O-])o2)C(=O)NCCCN(C)C)cc1,43.7*,4.5,2.3,11.8,-11.0,-6.8,7.2,
CCOC(=O)N1CCN(C2=C(NS(=O)(=O)c3ccccc3)C(=O)c3ccccc3C2=O)CC1,11.8,2.0,2.3,0.0,-6.7,11.8,.,
N#Cc1c(N2CCCC(O)C2)nc(N)c2c(N)nc3c(c12)CC(=O)N3C12CC3CC(CC(C3)C1)C2 (stereo not drawn),79.3*,9.1,-2.7,0.1,0.5,-1.9,88.3*,
CCN(CC(=O)Nc1c(F)cccc1F)C(=O)c1ccc(COc2ccccc2)o1,4.7,-1.3,-3.2,0.8,2.3,8.4,.,
Cc1cccc(NC(=S)N2CCN(C(=O)c3ccco3)CC2)c1,3.5,-2.1,1.6,1.1,-4.7,-4.1,.,
CCOC(=O)Cc1csc(NC(=O)NC2(C(F)(F)F)Oc3ccc(Cl)cc3O2)n1 (stereo not drawn),45.4*,-8.7,-4.4,-4.5,1.6,-2.3,4.2,
CN(C)c1cccc2c1c(NS(=O)(=O)c1cn(C)cn1)nn2C,53.9*,12.8,-4.5,-6.7,-2.4,4.3,5.0,
Cc1cc(C)c[n+](-c2nc3ccccc3nc2C(=C=[N-])C#N)c1,44.6*,-1.3,2.8,-1.9,0.9,16.1,29.2,
COc1cc2c(cc1OC)CN(c1ccc([N+](=O)[O-])cc1Cl)CC2,-2.4,-2.6,-4.0,2.3,0.2,9.0,.,
COc1cc(NS(=O)(=O)c2ccc(C)cc2)c2ncccc2c1,28.8,4.0,-5.1,-4.0,-4.5,-3.7,.,
Oc1c(CN2CCN(c3ccccc3)CC2)cc(Br)c2cccnc12,37.8*,0.4,-2.5,-0.7,-4.5,1.3,4.3,
CCc1ccc[n+](-c2nc3ccccc3nc2C(=C=[N-])C#N)c1,52.6*,-7.8,-6.9,-10.3,-11.6,-18.8,41.9*,
O=C(COC(=O)c1cc(S(=O)(=O)NCc2ccccc2)ccc1O)c1cc2ccccc2o1,15.4,-5.1,-6.2,0.3,-1.2,1.7,.,
COC(=O)Cn1cnc2c(nnn2-c2cccc(OC)c2)c1=O,3.2,10.3,-1.9,0.6,2.5,6.8,.,
CCN(CC)c1ccc(N=C2C(=O)Nc3ccccc32)cc1,85.0*,+,-0.7,-0.1,13.2,+,4.5,
SMILES,GSTO1 counter,EBNA-1 inhibitor,LYPLA1 inh,LYPLA2 inh,PAD4 inh,ZTA counter,GSTO1 inh conf,others
O=C1c2ccccc2C(=O)c2c1oc(C(F)(F)F)c2C(=O)c1ccccc1,62.4*,-0.4,-3.3,-4.0,1.5,-5.2,71.0*,
O=C1[C@H]2[C@@H](c3ccc(F)cc3)N3C(=O)N(c4cccc(F)c4)C(=O)[C@@]3(Cc3ccc(Cl)cc3)[C@H]2C(=O)N1C1CCCCC1,-0.4,-9.9,-5.2,-12.5,-5.6,-7.9,.,
NC(=O)c1nc[nH]c1C(=O)Nc1cccc(C(F)(F)F)c1,.,.,-5.1,-7.7,1.0,-15.7,.,
COc1ccc(C(C)=O)cc1COC(=O)c1cccnc1SC,-0.7,-8.9,-1.6,7.1,-2.8,8.0,.,
COc1ccccc1-c1nnc(NC(=O)C(C)SC2=NCCS2)s1 (stereo not drawn),48.2*,11.4,-6.5,-11.1,11.2,-2.6,61.8*,
Cc1ccc(NC(=O)C2C3C=CC4(O3)C2C(=O)N(CCCN2CCCC(C)C2)C4C(=O)NC2CCCCC2)cc1 (stereo not drawn),7.8,0.4,-4.0,2.8,2.1,1.1,.,
O=c1c2[nH]c3ccccc3c2ncn1Cc1ccco1,-1.4,-20.9,-4.8,-2.2,-3.2,13.7,.,
CCC(=O)c1ccc(OCC(=O)OCC(=O)c2cc(C)n(C)c2C)cc1,5.6,4.2,-3.3,5.0,4.2,8.2,.,
O=C(CN1CCN(Cc2ccc(Cl)cc2)CC1)N/N=C/c1ccccc1F,-4.6,6.4,-1.8,1.9,-1.4,-6.0,.,
O=C(O)Cc1cc(I)c(Oc2ccc(O)c(I)c2)c(I)c1,62.2*,-11.2,-0.7,3.0,-6.9,-1.5,56.5*,
O=c1[nH]c2cc(S(=O)(=O)CCO)ccc2o1,7.3,5.9,1.3,3.0,-1.6,-18.1,.,
Nc1nc2nccc(-c3cccnc3)n2n1,-1.7,0.6,3.9,7.7,-2.0,-13.0,.,
Cc1ccc(Sc2ccc(NC(=O)CCl)cc2)c(C)c1,77.9*,3.9,-5.0,-1.6,3.4,-2.8,88.8*,
O=C1C(Cl)=C(NCCN2CCOCC2)C(=O)c2ccccc21,41.5*,-3.9,-2.5,0.6,-14.7,5.1,6.1,
Cc1n[nH]c(=S)n1/N=C/c1c(O)ccc2ccccc12,59.3*,-13.2,-1.7,2.3,-6.9,-7.7,8.1,
COC(=O)c1cccc(NS(=O)(=O)c2cccs2)c1C,-0.3,14.0,2.5,9.1,0.2,4.9,.,
